The text below walks through data of PubChem BioAssay (NCATS).

One assay has as its system MKL-1. The assay can be described thus: qHTS assay to identify novel small-molecules to repurpose for Merkel cell carcinoma treatment (AID 1296009). Further: nearly all actives have a fitted effect of over 60% in size. Further: potency means the concentration at half of the fitted maximal effect. Conditions: MCC and control cell lines, CellTiter-Glo viability, 72 h; series mostly up to 46 µM. The gist of the method: (§1)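 Cell viability measured by CellTiter-Glo following 72 hr compound treatment at 37 degree celsius, with NPC and MIPE libraries tested in 8- and 11-point concentration series.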

The subject of the next assay is MKL-2. The assay is described as above. As to conditions: MCC and control cell lines, CellTiter-Glo viability, 72 h; series mostly up to 46 µM. A digest of the protocol: as §1
On the technique in general: ATP-based viability assays read luminescence as a measure of living cells.

Another assay deals with NIH3T3. Described as above. As to conditions: MCC and control cell lines, CellTiter-Glo viability, 72 h; at 44.8 µM (top of the series) unless noted. A digest of the protocol: as §1
For the next assay, the system named is UISO. The description is as above. As to conditions: MCC and control cell lines, CellTiter-Glo viability, 72 h; series mostly up to 46 µM. A digest of the protocol:
as §1

For the next assay, the system named is WaGa. The description is as above. Conditions: MCC and control cell lines, CellTiter-Glo viability, 72 h; series mostly up to 46 µM. The gist of the method:
as §1

In the next assay the test system is C33A. The assay can be described thus: Primary qHTS to identify gynecologic anti-cancer compounds using libraries of approved drugs and bioactive compounds (AID 1345084). Further: nearly all actives have a fitted effect of over 55% in size. Conditions: Gynecologic cancer cell panel viability, ATPlite luminescence, 48 h; series mostly up to 57.5 µM. The gist of the method: (§2)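 In this quantitative HTS, cell killing is estimated from loss of ATP-dependent luciferase light. Cells see five compound concentrations over a 48 h exposure.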
For orientation: qHTS replaces the single test concentration by a dilution series.

Another assay deals with CAOV3. The assay is described as above. Conditions: Gynecologic cancer cell panel viability, ATPlite luminescence, 48 h; series mostly up to 57.5 µM. A digest of the protocol:
as §2

The test system of another assay is CASKI. The description is as above. Conditions: Gynecologic cancer cell panel viability, ATPlite luminescence, 48 h; series mostly up to 57.5 µM. A digest of the protocol: as §2
The test system of a further assay is Es-2. The assay is described as above. Conditions: Gynecologic cancer cell panel viability, ATPlite luminescence, 48 h; series mostly up to 57.5 µM. The gist of the method:
as §2

Another assay has as its system HeLa. The description is as above. As to conditions: Gynecologic cancer cell panel viability, ATPlite luminescence, 48 h; series mostly up to 57.5 µM. The gist of the method:
as §2

In the next assay the test system is Hek293T. The description is as above. As to conditions: Gynecologic cancer cell panel viability, ATPlite luminescence, 48 h, control line for the selectivity index; series mostly up to 57.5 µM. The gist of the method:
as §2

Another assay has as its system JEG-3. The assay is described as above. Conditions: Gynecologic cancer cell panel viability, ATPlite luminescence, 48 h; series mostly up to 57.5 µM. A digest of the protocol:
as §2

A further assay concerns OV90. The description is as above. As to conditions: Gynecologic cancer cell panel viability, ATPlite luminescence, 48 h; series mostly up to 57.5 µM. A digest of the protocol: as §2
A further assay concerns PA-1. The assay is described as above. As to conditions: Gynecologic cancer cell panel viability, ATPlite luminescence, 48 h; series mostly up to 57.5 µM. The gist of the method: as §2
In the next assay the test system is SKOV3. The description is as above. Conditions: Gynecologic cancer cell panel viability, ATPlite luminescence, 48 h; series mostly up to 57.5 µM. A digest of the protocol: as §2
The test system of another assay is Tov-21-G. The description is as above. As to conditions: Gynecologic cancer cell panel viability, ATPlite luminescence, 48 h; series mostly up to 57.5 µM. A digest of the protocol:
as §2

The test system of a further assay is Tov112D. The description is as above. As to conditions: Gynecologic cancer cell panel viability, ATPlite luminescence, 48 h; series mostly up to 57.5 µM. The gist of the method: as §2
Assay [1] in a line: qHTS assay to identify inhibitors of the type 1 interferon - major histocompatibility complex class I in skeletal muscle: Counter screen cell viability and HiBit confirmation (AID 1347412). Further: nearly all actives have a fitted effect of over 60% in size. Conditions: iHSKM muscle cells + IFN-b, HiBiT or CellTiter-Glo, 24 h, at 45.9 µM (top of the series). The gist of the method:
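Duplicate plates, pinned identically: one read for HiBiT-tagged endogenous HLA-B luminescence, the other for ATP-content viability via CellTiter Glo. Cells were genome-engineered human myoblasts given 4 ng/ml IFN-b; compounds 12-pt, 1:3 from 46 uM final; 24 hr exposure.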

Inconclusive results are not listed. Values without a mark were called inactive. The source made the active and inactive calls. The call rests on the fitted dose curve; in most records, active means well fitted curve in the direction sought with a large enough effect; inconclusive means small, poorly fitted or top-dose-only effect, or another doubt; inactive means no such curve, though single readings can be large; an effect the other way counts as inactive or inconclusive.
On the % scale 0 is the no-effect control and ±100 the full control effect.

Consider `Clc1cccc(-n2nnnc2NCc2ccccc2Oc2ccccn2)c1Cl`, for which the Potency entry with MKL-1, with MKL-2, in the assay with UISO, with WaGa, with C33A and in the assay with CAOV3 was “inactive” in each case. Also, the Potency result in the assay with CASKI, in the assay on Es-2, in the assay on HeLa, with Hek293T, in the assay on JEG-3 and in the assay with OV90 was “inactive” in each case. The Potency result in the assay with PA-1, in the assay on SKOV3, in the assay with Tov-21-G and in the assay with Tov112D was “inactive” throughout. The compound was classed as inactive in the assay on NIH3T3.
Consider `O=C(NCCS(=O)(=O)c1ccc(C(F)(F)F)cn1)c1ccc(Cl)cc1`, for which the Potency entry with MKL-1, in the assay with MKL-2, in the assay on UISO and with WaGa was “inactive” in each case.
Turning to `CC(=O)OCCN1C(=O)c2c(C)nc3ccc(S(=O)(=O)N4CCOCC4)cc3c2C1=O`, the Potency result with MKL-1, in the assay on MKL-2, in the assay with UISO and with WaGa was “inactive” in each case.
With `CN(C)CCCN=c1c2ccccc2n(C)c2[nH]c(=O)n(C)c(=O)c12`, the Potency with MKL-1 is 10.5 µM (active); with MKL-2 it was 14.8 µM (active); in the assay on UISO it was 20.9 µM (active); with WaGa, 7.43 µM (active).
Regarding `CC(=O)OCC(=O)[C@@]1(O)[C@H](C)C[C@H]2[C@@H]3C=C(C)C4=Cc5c(cnn5-c5ccccc5)C[C@]4(C)[C@@H]3[C@@H](O)C[C@@]21C`, the Potency entry in the assay on MKL-1, in the assay on UISO and in the assay on WaGa was “inactive” throughout. In the assay on MKL-2, the Potency is 7.43 µM (active).
Regarding `CCOc1ccccc1OCCNC(C)Cc1ccc(OC)c(S(N)(=O)=O)c1` (centres undefined), the Potency result in the assay with MKL-1, in the assay on MKL-2, in the assay on UISO, in the assay with WaGa, with C33A and with CAOV3 was “inactive” each time. Further, the Potency result in the assay on CASKI, in the assay with Es-2, in the assay on HeLa, in the assay with Hek293T, in the assay on JEG-3 and with OV90 was “inactive” throughout. Moreover, the Potency result in the assay on PA-1, in the assay on SKOV3, with Tov-21-G and with Tov112D was “inactive” in each case. Besides, the outcome in the assay on NIH3T3 was inactive.
Turning to `CC(C)(C)c1cc(C(C)(C)C)c(NC(=O)c2c[nH]c3ccccc3c2=O)cc1O`, the Potency entry in the assay with MKL-1, in the assay on MKL-2, in the assay on UISO and in the assay with WaGa was “inactive” throughout. Also, the outcome with NIH3T3 was inactive. Further, the results for the activity change, negative = inhibition in assay [1] (HiBiT) and in assay [1] (Viability) were -18% and -12%, respectively.
Regarding `C[C@@H]1CN(CC(=O)Nc2ccc3c(c2)Cc2cccc(-c4cc(=O)cc(N5CCOCC5)o4)c2S3)C[C@H](C)O1`, the Potency result with MKL-1 is “inactive”.
Turning to `N#Cc1c(O)c2c(-c3ccc(-c4ccccc4O)cc3)csc2[nH]c1=O`, the Potency entry with MKL-1, in the assay with MKL-2, with UISO, with WaGa, with C33A and with CAOV3 was “inactive” throughout. Moreover, the Potency entry with CASKI, in the assay with Es-2, with HeLa, in the assay on Hek293T, in the assay with JEG-3 and in the assay with OV90 was “inactive” each time. The Potency entry in the assay on PA-1, in the assay on SKOV3, in the assay with Tov-21-G and with Tov112D was “inactive” each time. Moreover, the compound was classed as inactive with NIH3T3.
On to `O=C(C=Cc1cccc(S(=O)(=O)Nc2ccccc2)c1)NO`, for which the Potency in the assay with MKL-1 was 7.62 µM (active); in the assay with MKL-2, 3.4 µM (active); in the assay on UISO it was 34 µM (active); in the assay on WaGa, 3.03 µM (active).
